# Most compounds without a hit are left out; they make up all but 19% or so of the library.
# IL-1B inflam inh – qHTS for Inhibitors of Inflammasome Signaling: IL-1-beta AlphaLISA Primary Screen | THP-1 LPS/ATP IL-1B secretion, AlphaLISA, 16 h; hits give low values | activity change, % at 57.5 µM | actives 4.7% (n = 360,000) | AID 743279, 2014; in the data active = activity change below about -50%; inconclusive = mostly about -30% to -49%
#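 Secreted IL-1B measured by AlphaLISA bead assay after 16 h compound exposure of THP-1 cells; compounds (final up to 57.5 uM) added 1 h before LPS (250 ng/mL) and ATP (1.25 mM) stimulation; lower signal means less secretion.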
# HT1080-NT tox – qHTS for induction of synthetic lethality in tumor cells producing 2HG: qHTS for the HT-1080-NT fibrosarcoma cell line. actives 1.6% (n = 360,000). HT-1080-NT fibrosarcoma viability, CellTiter-Glo ATP luminescence, 48 h. Potency, µM (series often up to 46.1 µM), actives largely listed as cytotoxic;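 note: NT is the 2HG producing partner of a matched IDH1 knockdown line; nearly all actives have a fitted effect of over 55% in size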
#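 Toxicity toward the 2HG-producing NT line was scored as %Activity, normalised to DMSO and no-cell wells, from CellTiter-Glo luminescence after 48 hours' treatment.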
# DT40 TDP1 no CPT – qHTS for Inhibitors of human tyrosyl-DNA phosphodiesterase 1 (TDP1): qHTS in cells in absence of CPT; DT40 Tdp1-/- hTDP1 cells, no CPT, ATP luminescence, 48 h; Potency, µM (doses to about 46.2 µM), actives largely listed as inhibitors; actives 15% (n = 420,000); AID 686978, 2013; note: nearly all actives have a fitted effect of over 55% in size
#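 Growth of hTDP1-complemented DT40 Tdp1-knockout cells is measured by ATP luminescence after at least 48 hr compound exposure at 37 °C, with DMSO substituting for the 20 nM CPT used in the parallel screen.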
# TDP1 cell CPT – qHTS for Inhibitors of human tyrosyl-DNA phosphodiesterase 1 (TDP1): qHTS in cells in presence of CPT; chicken DT40 Tdp1-/-;hTDP1 cells + 20 nM CPT, ATP luminescence, 48 h; Potency, µM (doses to about 46.2 µM), actives largely listed as inhibitors; actives 12% (n = 420,000); note: nearly all actives have a fitted effect of over 55% in size
#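 Chicken DT40 Tdp1-/- cells stably complemented with human TDP1 were seeded at 400 cells/well in medium containing 20 nM camptothecin, exposed to pin-transferred compounds, and grown at 37 °C for at least 48 hr. Viability was read as ATP luminescence.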
# HT1080 IDH1KD tx – qHTS for induction of synthetic lethality in tumor cells producing 2HG: qHTS for the HT-1080-IDH1KD cell line. Potency, µM (series often up to 46.1 µM), hits mostly cytotoxic. AID 686971, 2013. actives 2% (n = 360,000). HT-1080 IDH1 knockdown viability, ATP luminescence, 48 h
#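 Viability of IDH1-knockdown HT-1080 fibrosarcoma cells was assessed by CellTiter-Glo after 48 h at 37 °C with titrated compound; concentration-effect curves were classified by fit quality and response size.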
# Numbers stand for hits; . = inactive; ? = inconclusive; / = no result given; ! = not active in a repeat; [ ] = remark or other dose. Unless noted, calls come from the whole dose curve; as a rule, active = well fitted curve in the direction sought with a large enough effect; inconclusive = small, poorly fitted or top-dose-only effect, or another doubt; inactive = no such curve, though single readings can be large; an effect the other way counts as inactive or inconclusive.
SMILES,IL-1B inflam inh,HT1080-NT tox,DT40 TDP1 no CPT,TDP1 cell CPT,HT1080 IDH1KD tx
CCCNC(=O)N1[C@H](c2cccs2)[C@@H](C)C(=O)[C@@H](C)[C@@H]1c1cccs1,/,/,?,.,/
O=C(c1cc2ccccc2o1)N1CCN(c2cccc(Cl)c2)CC1,.,.,.,.,.
Cc1ccc(S(=O)(=O)n2[nH]c(=O)c(CCO)c2C)cc1,.,.,.,.,.
COc1ccc(C(=O)N/C(=C\c2ccco2)C(=O)NCCN2CCOCC2)cc1,.,.,.,.,.
CC(=O)c1ccc(OCCCC(=O)N(CCC2=CCCCC2)c2c(N)n(Cc3ccccc3)c(=O)[nH]c2=O)cc1,.,.,.,.,.
COc1ccc(Br)cc1CN(C)C(=O)c1ccccc1OCc1c(C)noc1C,-65.0,.,16.4µM,?,.
Cc1c(C(=O)NNC(=O)c2cccnc2)cccc1[N+](=O)[O-],.,.,.,.,.
Cc1ccc(C)c(NC(=O)Cn2c(=O)n(CC(=O)NCCc3ccccc3)c(=O)c3ccccc32)c1,/,/,?,.,/
Cc1cc(C)cc(NS(=O)(=O)c2ccc(NC(=S)NC(=O)c3cccs3)cc2)c1,?,?,18.4µM,20.6µM,?
Cc1c(S(=O)(=O)N2CCN(c3ccccc3)CC2)c(=O)n(C)c(=O)n1C,.,.,.,.,.
COc1ccc(S(=O)(=O)N2CCOCC2)cc1NC(=O)c1cccc(Cl)c1,.,.,.,.,.
NS(=O)(=O)c1ccc(Nc2ccc3cc(S(=O)(=O)N4CCCCC4)ccc3n2)cc1,?,.,?,?,.
O=C(CSc1nnc(COc2ccccc2)o1)Nc1ccc(F)cc1,.,.,.,.,.
COc1cc(OC)cc(C(=O)NCC(=O)NCCN2C(=O)S/C(=C\c3ccc4c(c3)OCO4)C2=O)c1,-54,.,18µM,?,.
CNC(=O)c1ccc2nc(-c3cccc(C)c3)c(-c3cccc(C)c3)nc2c1,/,/,10µM,11µM,/
Cc1ccc(Sc2cc(NCCCO)c([N+](=O)[O-])c3nonc23)cc1,.,.,2.91µM,2.31µM,.
CC(CC(=O)Nc1ccccc1)NCCCN1CCCC1=O (stereo unspecified),.,.,.,.,.
CC(=O)c1ccc(NC(=O)CC2Oc3ccc(C)cc3NC2=O)cc1 (stereo unspecified),/,/,.,.,/
CCOC(=O)CSc1nc2ccc(Nc3nc(N4CCOCC4)nc(N4CCOCC4)n3)cc2s1,.,.,20.6µM,?,?
O=C(c1ccc(CSc2nc3ccncc3n2Cc2cccc(F)c2)cc1)N1CCCCC1,/,/,20.6µM,?,/
Cc1nc2c(-c3ccccc3)c(C)nn2c(C)c1CCC(=O)NCc1cccc(Cl)c1,/,/,.,.,/
CN(Cc1ccccc1Cl)C(=O)C1CC(=O)N(c2ccc3c(c2)OCCO3)C1 (stereo unspecified),.,.,.,?,.
O=C(NNC1=C(C(=O)C(F)(F)F)CCC1)c1ccc(Br)cc1,.,?,16.4µM,?,10µM
COC1C=CC=C(C)C(=O)NC2=CC(=O)C(N)=C(CC(C)CC(OC)C(O)C(C)C=C(C)C1OC(N)=O)C2=O (stereo unspecified),-91.9,?,0.184µM,0.164µM,0.0411µM
Cc1cccc(CSc2cccc3cccnc23)c1,-110,?,3.7µM,4.1µM,?
SMILES,IL-1B inflam inh,HT1080-NT tox,DT40 TDP1 no CPT,TDP1 cell CPT,HT1080 IDH1KD tx
Nc1c(N(CCC2=CCCCC2)C(=O)COc2ccc(F)cc2Cl)c(=O)[nH]c(=O)n1Cc1ccccc1,-54.8,18.4µM,6.51µM,5.8µM,10.3µM
Cc1ccccc1C(=O)NNC(=S)Nc1cccc(C(F)(F)F)c1,.,?,23.1µM,?,?
Cc1ccc(C)c(/C=C/C(=O)c2ccccc(=O)c2O)c1,-63.9,?,6.51µM,10.3µM,14.6µM
O=C1NC(=O)C(c2ccccc2[N+](=O)[O-])=C1Nc1ccc(O)c(Cl)c1,.,.,27µM!,7.3µM!,.
O=C(CCCOc1ccc(Cl)cc1Cl)NCCCO,.,.,.,.,.
FC(F)(F)c1cc(-c2ccco2)nc(NCCc2ccccc2)n1,.,.,?,?,.
CCc1nc2ccc(C(=O)NCCC(C)C)cn2c1N(C)Cc1ccc(OC)cc1,.,?,16µM,?,?
COc1ccccc1OCc1ccc(C(=O)NC(C)(C)C)o1,.,.,?,.,.
COc1ccc(-c2nc(NC(=O)C3CC(=O)N(c4ccc5c(c4)OCCO5)C3)sc2C)cc1 (stereo unspecified),.,?,6.31µM,6.31µM,?
COC(=O)C[C@H]1c2ccccc2S(=O)(=O)N1c1cccc(OC)c1,.,.,.,?,.
COc1ccccc1NC(=O)c1ccccc1NC(=O)c1ccccc1C(=O)O,.,.,.,.,.
CCC(C(=O)Nc1c(C)cccc1C)n1c(-c2ccc(-c3ccccc3)cc2)nc2ccccc21 (stereo unspecified),.,.,15µM,15µM,.
COc1cc2c(NC3CCN(C)CC3)nc(N3CCN(C)CC3)nc2cc1OCCOCCN(C)C,/,/,.,.,/
Cc1cc2nc(NC(=O)C3(C)CCCN(C(C)C)C3)[nH]c2cc1C (stereo unspecified),.,.,.,.,.
COc1cc(-c2nnc(COC(=O)c3nn(CC(C)C)c(=O)c4ccccc34)o2)cc(OC)c1OC,.,.,.,.,.
O=c1[nH]nc(SCCS(=O)(=O)c2ccc(F)cc2)n1-c1ccc2c(c1)OCCO2,-92,.,16µM,?,?
COc1ccccc1-n1c(=O)c2c3c(sc2n(Cc2ccccc2F)c1=O)CN(C(C)=O)CC3,/,/,.,.,/
Cc1ccc(-c2csc(/C(C#N)=C(\O)CCl)n2)cc1,-73,.,?,?,.
COC(=O)CN=Cc1c(C)[nH]n(-c2ccccc2)c1=O,.,.,.,.,.
Brc1ccc[n+](CCC2CCCCC2)c1,/,/,10µM,?,/
COc1ccc(-c2nc3ccc(C(=O)NCC(OC)OC)cc3nc2-c2ccc(OC)cc2)cc1,.,.,8.2µM,10µM,.
O=C(OCC(=O)N1CCN(c2ccccc2)CC1)C1CCCN1S(=O)(=O)c1ccc(Cl)cc1 (stereo unspecified),.,.,21µM,?,.
COc1ccc(Cl)cc1N(CC(=O)NC1CC2CCC1C2)S(=O)(=O)c1ccccc1 (stereo unspecified),.,.,?,21µM,?
CCCOc1ccc(C(C)=O)cc1CSc1nc(O)cc(=O)[nH]1,.,.,9.2µM,21µM,.
CC(C(=O)NCc1ccccc1)n1ccc2cc(S(=O)(=O)N3CCCC3)ccc21 (stereo unspecified),/,/,18.4µM,?,/
COc1ccccc1CNC(=O)c1ccc(NC(=O)CC2SC(N3CCCC3)=NC2=O)cc1 (stereo unspecified),.,.,.,.,.
Cc1ccc(C(=O)N2CCN(c3ncccn3)CC2)cc1,.,.,.,.,.
COc1ccc(CNCCC(c2ccc(C)cc2)c2ccco2)cc1 (stereo unspecified),/,/,7.3µM,12µM,/

# High-throughput results: PubChem BioAssay, National Center for Advancing Translational Sciences (NCATS)
